Screening results as filed in PubChem.
Compounds with a hit are over-represented: about 3.2% of the library has one in this group of screens.
Kir21 inh – Kir2.1 (mouse) channel inhibition. HEK293-Kir2.1, FluxOR thallium flux fluorescence; active compounds read low. 310,000 compounds, 0.85% hits. B-score at 10 µM. P35561;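 active = fluorescence ratio B-score at or below minus 3 SD of library scores, with starting-brightness B-score within 2 SD, cut at about -4.2 in these data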;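 note: channel flux triggered by added potassium and thallium sulfate stimulus; B-score of peak minus minimum fluorescence over baseline after thallium stimulus; more negative B-score means stronger Kir2.1 block with less thallium influx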
Target sequence (P35561 whole entry, looked up): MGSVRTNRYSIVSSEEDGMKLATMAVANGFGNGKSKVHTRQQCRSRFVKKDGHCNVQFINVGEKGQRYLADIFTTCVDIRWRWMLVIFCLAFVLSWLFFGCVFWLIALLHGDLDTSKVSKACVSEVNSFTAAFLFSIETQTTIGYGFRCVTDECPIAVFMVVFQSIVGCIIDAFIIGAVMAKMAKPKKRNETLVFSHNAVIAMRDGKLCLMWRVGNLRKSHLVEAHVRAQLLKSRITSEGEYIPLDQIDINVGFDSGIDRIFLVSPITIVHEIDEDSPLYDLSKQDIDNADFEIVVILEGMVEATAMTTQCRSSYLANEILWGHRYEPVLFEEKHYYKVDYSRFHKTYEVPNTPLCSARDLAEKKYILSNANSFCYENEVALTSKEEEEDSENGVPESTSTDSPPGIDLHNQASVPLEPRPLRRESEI
TMEM16A inh – mouse TMEM16A channel inhibition, primary screen. Q8BHY3. HEK293 TMEM16A/YFP iodide influx fluorescence, ionomycin. normalized B-score (activity score, 25-100; higher = stronger inhibition) at 10 µM. 310,000 compounds, 1.2% hits. AID 588511;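 active = ratio plate-corrected score three or more library SD toward inhibition, starting fluorescence score within five deviations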;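 note: score derived from kinetic fluorescence span divided by baseline fluorescence per well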
CHT PAM – allosteric activators of human choline transporter CHT; B-score at 10 µM; 310,000 compounds, 0.49% hits; Q9GZV3; CHT-expressing cells, membrane potential dye, choline EC20; active compounds read high; LV-AA mutant CHT in HEK293 cells;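 active = initial fluorescence not abnormally high and integrated response B-score, plate-corrected, over 3 SD above library mean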
Rce1 inhib – inhibitors of yeast Ras-converting enzyme | yeast membranes, quenched prenylated peptide cleavage fluorescence | AID 2563 | 290,000 compounds, 0.27% hits | calls only;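 active = fall in fluorescence gain of 50% or more versus controls, with final raw signal at or below 3038400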;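 note: plate controls were neutral control wells for no effect and wells lacking membranes for full effect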
TMEM16A act – activates or potentiates the mouse TMEM16A chloride channel; B-score at 10 µM; 340,000 compounds, 0.3% hits; AID 623877; HEK293 TMEM16A/YFP-H148Q/I152L, iodide quench fluorescence; active compounds read low;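 active = fluorescence-ratio B-score plate-corrected deviation score at least 3 library SD below zero, with starting fluorescence score within 5 deviations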;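 note: channel opened by trigger with iodide after compound preincubation; score built on the fluorescence ratio of max minus min over baseline; more negative score means more quench and so TMEM16A activation or potentiation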
CHT inh – human CHT choline transport inhibition; Q9GZV3; CHT-expressing cells, membrane potential dye, choline response; active compounds read low; B-score at 10 µM; 310,000 compounds, 0.86% hits; AID 488975;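 active = B-score over 3 SD under the library average, and starting fluorescence ratio not unusually high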;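 note: choline stimulus applied at its EC90 after an EC20 pre-addition; B-score computed on integrated fluorescence ratio after choline addition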
CHT activ conf – human CHT activation, confirmatory screen | shares compounds with CHT PAM | CHT-expressing cells, membrane potential dye fluorescence (FDSS); % of choline EC20–EC90 response window; HEK293 expressing CHT LV-AA mutant; choline added at its EC20 | activation, % at 10 µM | 2,500 compounds, 91% hits | AID 504833;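 active = primary screen active, with duplicate mean activation above negative control mean plus 3 SD, cut at about 11% in these data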
HEK293 MP dye – counter-screen for CHT activators: effect in parental HEK293 cells; ratio readout change at 10 µM, hits read low; 2,500 compounds, 62% hits; shares compounds with CHT PAM; membrane potential dye fluorescence (FDSS); measured after EC20 choline addition;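 active = duplicate-averaged ratio beyond 3 SD from buffer wells, up or down, though filed actives are nearly all decreases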
Numbers without * were called inactive; i = inactive; / = no result shown.

SMILES | Kir21 inh | TMEM16A inh | CHT PAM | Rce1 inhib | TMEM16A act | CHT inh | CHT activ conf | HEK293 MP dye
COC(=O)c1cc(Nc2cc(C)c3ccc(O)cc3n2)cc(C(=O)OC)c1 | 3.5 | i | i | i | i | i | / | /
Cc1c(C(c2ccccc2Br)c2c(C)n(C)n(-c3ccccc3)c2=O)c(=O)n(-c2ccccc2)n1C | 0.46 | i | i | i | i | i | / | /
Cc1ccc2c(C)c(C)c(=O)n(C)c2c1 | / | / | / | / | i | / | / | /
CCNC(=O)NC(=O)C(C)OC(=O)[C@H](C)NS(=O)(=O)c1c(C)c(C)cc(C)c1C (some centres not stated) | -0.92 | i | i | i | i | i | / | /
CCCCCC[N+](C)(C)CCSSCC[N+](C)(C)CCCCCC | 0.02 | i | i | i | i | i | 38* | -46*
CCn1c(/C=N/Nc2ccc(C(=O)O)cc2)nc2ccccc21 | 0.19 | i | 6.3* | i | i | i | 44* | -35*
COC(=O)c1ccc(NC(=O)C2CCN(C(=O)Nc3ccccc3)CC2)cc1 | / | / | / | / | i | / | / | /
Cc1ccc(N(CC(=O)NC2CCCCC2)C(=O)CNC(=O)c2ccco2)c(C)c1 | -1.1 | i | i | / | i | i | / | /
CN(C)CCNc1nc(-c2ccco2)c2c(c1C#N)CC(C)(C)OC2 | -0.49 | i | 11* | i | i | i | 65* | -91*
CC(=O)c1cc2c(cc1NC(=O)c1ccc(C)cc1)OCCO2 | 0.21 | i | i | / | i | i | / | /
Cc1ccccc1/C=C/C1=NCCN1 | / | i | 7.2* | / | i | i | 40* | -38*
O=C(Nc1ccccc1)c1ccc(CN2CCc3ccccc3C2)cc1 | -1.4 | i | i | i | i | i | / | /
COc1c(N2C[C@@H]3CCCN[C@@H]3C2)c(F)cc2c(=O)c(C(=O)O)cn(C3CC3)c12 | -0.08 | i | 7.8* | i | i | i | 35* | -42*
O=C(COC(=O)c1cc([N+](=O)[O-])ccc1N1CCOCC1)Nc1ccc(Cl)cn1 | 0.26 | i | 6.8* | i | i | i | 20* | i
CCCCCCCC[n+]1cccc2c3ccccc3ccc21 | -11* | 100* | 6.8* | i | i | i | 19* | -26*
CCN1c2ccccc2-c2nc3ccccc3n2C1c1cccs1 (configuration not stated) | -0.43 | i | 7.4* | i | i | i | 45* | i
COc1c(F)c(F)cc2c(=O)c(C(=O)O)cn(C3CC3)c12 | -1.7 | i | i | i | i | i | / | /
CC(Sc1nnc(-c2ccc(Cl)cc2Cl)n1Cc1ccccc1)C(=O)Nc1nccs1 (configuration not stated) | -1.9 | i | 7.1* | i | i | i | 35* | i
CCn1nc(C(=O)N2CCN(Cc3nc4ccccc4s3)CC2)c2ccccc2c1=O | / | / | / | / | i | / | / | /
CC(=O)N(C)c1ccc(OCC(O)COc2ccc(N(C)C(C)=O)cc2)cc1 | -0.03 | i | i | i | i | i | / | /
COc1ccc(-c2nc(N)ncc2-c2csc(C)n2)c(O)c1 | 0.02 | i | i | i | i | i | / | /
CCn1c2ccccc2c2cc(CNCc3ccc(OC)cc3OC)ccc21 | -9.8* | 100* | 16* | i | i | i | 9 | i
COc1cccc(N2CCN(C(=O)c3ccc(CS(=O)c4ccc(Cl)cc4)o3)CC2)c1 (configuration not stated) | 0.68 | i | i | i | i | i | 21* | i
OC(CN1CCN(Cc2ccc3c(c2)OCO3)CC1)c1c[nH]c2ccccc12 (configuration not stated) | 1.5 | / | / | i | i | / | / | /
CCN(CC)CCN(C(=O)c1cc2ccccc2cc1OC)c1nc2ccc(OC)cc2s1 | 0.45 | i | i | i | i | i | / | /
CC(C)N(Cc1ccccc1)C(=O)COC(=O)c1cnc(Cl)c(Cl)c1 | / | / | / | / | i | / | / | /
